Measured values from PubChem BioAssay (NCI).
This is part of a sample that, as a whole, favours compounds with a hit. Of some 83,000 tested, about 20% had one in any assay.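 Testing used 96-well plates and a 48-hour single-concentration exposure. Example: -40 means 40% of the starting cells died.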 A number with no mark means an inactive call. Active and inactive are the calls of the source. The calls were made as follows: active = growth percent below 10; inactive = the rest.

Each molecule was assayed on SR leukemia (assay: NCI-60 one-dose screen, 48 h (100 = growth as untreated, 0 = no growth, -100 = all killed)). Settings: 10 µM.

SMILES	growth
COc1cc2cc(C(=O)N3C[C@@H](CCl)c4c3cc(OC(=O)N3CCN(C)[C@@H]5CSSC[C@H]53)c3ccccc43)[nH]c2c(OC)c1OC	-13.9% (active)
O=C(/C=C/c1ccc(Cl)cc1)c1nc2ccccc2n1Cc1ccc(F)cc1	-8.72% (active)
CC[C@]12C=CCN3CC[C@@]4(c5ccc(OC)cc5N(C)[C@H]4[C@@](O)(C(=O)OC)[C@@H]1OC(=O)CCC[P+](C1CCCCC1)(C1CCCCC1)C1CCCCC1)[C@@H]32	29.1%
CC(=O)Oc1ccccc1C(=O)NC([Se])=NC1CCCCC1	41.4%
CCOP(=O)(CC(F)(F)C(F)(F)F)OCC	4.39% (active)
CC(C)C[C@H](NC(=O)CNC(=O)C[C@H]1O[C@@H]2OC3(C)CC[C@H]4[C@H](C)CC[C@@H]([C@H]1C)[C@@]24OO3)B(O)O	28.7%
C[C@H]1[C@@H](Oc2ccc(-c3cn(-c4ccnc5cc(Cl)ccc45)nn3)cc2)O[C@@H]2OC3(C)CC[C@H]4[C@H](C)CC[C@@H]1[C@@]24OO3	12.2%
C[C@H]1[C@H](OC(=O)CCC(=O)N(CCCc2cn(-c3ccc([N+](=O)[O-])cc3)nn2)CCNc2ccnc3cc(Cl)ccc23)O[C@@H]2OC3(C)CC[C@H]4[C@H](C)CC[C@@H]1[C@@]24OO3	-15.2% (active)
COc1cc2cc(C(=O)N3C[C@@H](CCl)c4c3cc(OC(=O)N3CCN(C)[C@@H]5CSSC[C@@H]53)c3ccccc43)[nH]c2c(OC)c1OC	18.9%
COc1cc2cc(C(=O)N3C[C@@H](CCl)c4c3cc(OC(=O)N3CCN(C(=O)CCC(=O)N5CCN(C)CC5)[C@@H]5CSSC[C@@H]53)c3ccccc43)[nH]c2c(OC)c1OC	-12.9% (active)
COC(=O)c1ccc(-n2cc(CCCN(CCNc3ccnc4cc(Cl)ccc34)C(=O)CCC(=O)O[C@@H]3O[C@@H]4OC5(C)CC[C@H]6[C@H](C)CC[C@@H]([C@H]3C)[C@@]46OO5)nn2)cc1	-10% (active)
O=C([Se]C1C=CCCC1)c1ccc(C(=O)[Se]C2C=CCCC2)s1 (stereo not drawn)	-33% (active)
O=C(/C=C/c1cccc(Br)c1)c1nc2ccccc2n1Cc1ccc(F)cc1	-7.31% (active)
CC[C@]12C=CCN3CC[C@@]4(c5ccc(OC)cc5N(C)[C@H]4[C@@](O)(C(=O)OC)[C@@H]1OC(=O)CCC[P+](c1ccc(C)cc1)(c1ccc(C)cc1)c1ccc(C)cc1)[C@@H]32	5.74% (active)
O=C(NC([Se])=NC1CCCCC1)c1ccccc1	51.4%
O=C(/C=C/c1ccc(F)cc1)c1nc2ccccc2n1Cc1ccc(F)cc1	1.79% (active)
O=C(/C=C/c1ccccc1)c1nc2ccccc2n1Cc1ccc(Br)cc1	-19.5% (active)

SMILES	growth
C=CC[Se]C(=O)c1cncc(C(=O)[Se]CC=C)c1	-13.3% (active)
COc1ccc(OC)c(/C=C/C(=O)c2nc3ccccc3n2Cc2ccc(F)cc2)c1	-8.46% (active)
O=C(/C=C/c1ccc(F)cc1)c1nc2ccccc2n1Cc1ccc(Br)cc1	-19.5% (active)
CC[C@]12C=CCN3CC[C@@]4(c5ccc(OC)cc5N(C)[C@H]4[C@@](O)(C(=O)OC)[C@@H]1OC(=O)CCCC[P+](c1ccc(C)cc1)(c1ccc(C)cc1)c1ccc(C)cc1)[C@@H]32	25.8%
CC(C)N=C([Se])NC(=O)c1cccs1	2.39% (active)
Cc1ccc2[nH]c(=S)n(-c3ccc(F)cc3)c(=O)c2c1	103%
C#CC[Se]C(=O)c1ccc2n[se]nc2c1	3.84% (active)
CC12CCC3(CCC(=O)NCCCNc4ccnc5cc(Cl)ccc45)[C@@](C)(OO[C@]3(C)O1)O2	2.39% (active)
O=C(/C=C/c1ccc(Br)cc1)c1nc2ccccc2n1Cc1ccc(Br)cc1	-13.9% (active)
COC(=O)CCn1c(-c2ccc(-n3cc(-c4ccc(O[C@H]5O[C@@H]6OC7(C)CC[C@H]8[C@H](C)CC[C@@H]([C@H]5C)[C@@]68OO7)cc4)nn3)cc2)nc2ccccc21	-11.8% (active)
N#C[Se]CC(=O)Nc1cccc(C(F)(F)F)c1	18.5%
CCC[Se]C(=O)c1ccc(C(=O)[Se]CCC)s1	18.5%
C[C@H]1[C@@H](CC(=O)N[C@@H](Cc2coc3ccccc23)B(O)O)O[C@@H]2OC3(C)CC[C@H]4[C@H](C)CC[C@@H]1[C@@]24OO3	17.4%
O=C(/C=C/c1ccco1)c1nc2ccccc2n1Cc1ccc(F)cc1	23.6%
COC(=O)C[C@](O)(CCC(C)C)C(=O)O[C@H]1C(OC)=C[C@@]23CCCN2CCc2cc4c(cc2[C@@H]13)OCO4	-26.7% (active)
C[C@H]1[C@H](OC(=O)CCC(=O)N(CCCc2cn(-c3ccc(C#N)cc3)nn2)CCNc2ccnc3cc(Cl)ccc23)O[C@@H]2OC3(C)CC[C@H]4[C@H](C)CC[C@@H]1[C@@]24OO3	-14.5% (active)
